In PubChem BioAssay (NCATS) one finds activation and Potency data, which are given here for 40 compounds.

Values joined by “and” are separate entries in the source; they are usually repeats but may differ in a detail not shown here. Equal entries are not always repeated. Records with an inconclusive call do not appear. Values without a mark were called inactive. Active and inactive are the calls of the source. Calls come from the whole dose curve; as a rule, active = well fitted activation curve with a large enough effect; inconclusive = small, poorly fitted or top-dose-only effect; inactive = no such curve, though single readings can be large or run the other way.
Potency is the fitted concentration of half-maximal effect.

Cellular tumor antigen p53 (Homo sapiens), sequence (P04637 whole entry, looked up): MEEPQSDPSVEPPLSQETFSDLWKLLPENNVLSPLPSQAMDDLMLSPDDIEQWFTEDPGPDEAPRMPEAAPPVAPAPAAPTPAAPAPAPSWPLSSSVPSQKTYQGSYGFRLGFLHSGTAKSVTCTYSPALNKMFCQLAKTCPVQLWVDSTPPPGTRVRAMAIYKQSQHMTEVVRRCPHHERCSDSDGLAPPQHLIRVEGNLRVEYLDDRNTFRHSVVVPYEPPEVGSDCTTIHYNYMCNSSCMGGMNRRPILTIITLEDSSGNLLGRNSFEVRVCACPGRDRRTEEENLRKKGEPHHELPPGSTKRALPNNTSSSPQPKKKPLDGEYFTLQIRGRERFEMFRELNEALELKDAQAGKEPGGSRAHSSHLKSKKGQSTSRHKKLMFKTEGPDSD

This assay addresses Cellular tumor antigen p53 (Homo sapiens) (UniProt P04637). As to the kind of experiment: Primary qHTS for small molecule compounds that upregulate eGFP-tagged delta133p53alpha (in N-terminal) cells. (AID 2060322).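 For activation: cells pre-induced with doxycycline then dosed without doxycycline; series mostly up to about 56 µM; 0% = DMSO vehicle and 100% = reference activator.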 Note: nearly all actives have a fitted effect of over 75% in size. Conditions: NCI-H358 eGFP-delta133p53alpha fluorescence, 24 h; activation: active compounds read high. The source says: Assay Development and Screening Technology
National Center for Advancing Translational Sciences (NCATS),
National Institute of Health (NIH), Rockville, Maryland
Cellular senescence (CS) is one of the hallmarks of aging and age-related diseases. Senescent cells are characterized by an irreversible growth arrest, an increase in senescence-associated beta-galactosidase (SA-beta-gal) activity and p16INK4a expression, an activation of the DNA damage response pathways, and the emergence of a senescence-associated secretory phenotype (SASP).
Delta133p53alpha, a human/primate-specific p53 protein isoform, delays or inhibits the induction of CS and SASP in various types of human cells, including progeria-derived fibroblasts, primary normal astrocytes, and CD8+ T lymphocytes. Induction of delta133p53alpha with small molecule compounds may provide therapeutic opportunities for inhibition of senescence/SASP-associated pathologies in progeria syndromes, astrocyte-mediated neuroprotection in neurodegenerative diseases, and possibly prevention and treatment of a wider range of senescence- and aging-associated diseases.
Here we report the development and validation of a cell-based quantitative high throughput screening (qHTS) assay in 1,536-well format. This qHTS assay uses the NCI-H358 cell line with doxycycline-inducible expression of enhanced green fluorescent protein (eGFP)-tagged delta133p53alpha, which allows efficient and highly quantitative measurement of the protein levels.
PROTOCOL TABLE (as described by Inglese J, Shamu CE and Guy RK. 2007)
SEQUENCE No. (e.g., 1, 2, 3, etc.); […] (e.g., Cells, Incubation, Reagent, etc.); VALUE; DESCRIPTION.
1; Cells; 4uL; 800 doxycycline treated cells / well in doxycycline-free media, 1536-well black, clear-bottom low base Aurora microplates.
2; Compounds; 23 nL; Kalypsis pin tool (Wako) equipped with 1536-well pin heads, 5-azacytidine positive control.
3; Incubation; 24 hr; 37C, 5% CO2; 95% relative humidity.
4; Aspiration; 1x; BioTek EL406 washer dispenser (Agilent).
5; Fixing; 3.5% paraformaldehyde, BioTek EL406 washer dispenser (Agilent).
6; Washing; 1x PBS; BioTek EL406 washer dispenser (Agilent).
7; Nuclei staining; 1:1000 dilution of Hoechst 33342 (Thermofisher), BioTek EL406 washer dispenser (Agilent).
8; Incubation; 20 min; in the dark at room temperature.
9; Washing; 2x, 1x PBS (ThermoFisher), BioTek EL406 washer dispenser (Agilent).
10; Reagent; 10 uL; 1x PBS per well, sealed with clear adhesive tape.
NOTES (numbers refer to sequence numbers above).
1. NCI-H358 cells expressing eGFP-tagged delta133p53alpha were grown in T75 culture flasks and treated with doxycycline for 24h, at 10 ng/ml for eGFP-D133p53a cells (N-terminal cell) and 100 ng/ml for D133p53a-eGFP cells (C-terminal cells). Cells were trypsinized, counted using a Counted 3 Automated Cell Counter (Thermo Fisher), and diluted to a concentration of 200,000 cells/ml. A Multidrop Combi Reagent Dispenser (ThermoFisher) was used to dispense 800 cells/well in […] of doxycycline-free media, into 1536-well black/clear bottom low base plates (AuroraMicroplates).
2. After plating cells, 23 nl of compound library, DMSO vehicle control or positive control (5-azacytidine) were transferred by Pin Tool (Wako). The plate map layout was the same for each plate: (column 1) non-doxycycline treated cells + DMSO vehicle control; (column 2) doxycycline treated cells + DMSO vehicle control baseline; (column 3) doxycycline treated cells + positive control 57.5 uM final concentration 5-azacytidine; (column 4) doxycycline treated cells + serial dilution of 5-azacytidine, 16-point 1:2 titration spanning 1.8 nM to […] final concentration; (columns 5-48) doxycycline treated cells + titration of library compounds.
3. Cells were incubated at 37 °C, 5 % CO2, 95% RH with breathable metal lid for 24h.
4-10. […] After two washes, 10 ul of 1X PBS (Thermo Fisher) was dispensed to each well. Clear adhesive plate seals (VWR) were applied and plates stored at 4 °C.
11. […]
In general terms: Quantitative high-throughput screening tests each substance at several concentrations.
`O=C(O)C1=CC(=C(c2ccc(O)c(C(=O)O)c2)c2ccc(O)c(C(=O)O)c2)C=CC1=O`: the activation was -71.6%.
Still for that read-out and setting: then `C[C@@H]1O[C@@H](O[C@H]2[C@H](O[C@H]3[C@H](O[C@H]4CC[C@@]5(C=O)C(CC[C@]6(C)C5CC=C5C7CC(C)(C)C[C@@H](O)[C@]7(C)CC[C@]56C)C4(C)C)O[C@H](C(=O)O)[C@@H](O)[C@@H]3O)OC[C@@H](O)[C@@H]2O)[C@H](O)[C@H](O)[C@H]1O` (stereo not given in full), with -8.93%; and `CCN(CC)CCCN(c1ccccc1)C1Cc2ccccc2C1`, with -2.82% and -37.7%.
With `COC(=O)c1nc(Cl)c(Cl)nc1N`, the Potency is 27.6 µM (active).
Turning to `CC(NC(=O)[C@H](Cc1ccccc1)NC(=O)OCc1ccccc1)C(=O)CF` (stereo not given in full), the activation was -5.67%.
In the case of `CS(=O)(=O)N1CCc2c(-c3cnc(N)nc3)nc(N3CCOCC3)nc21`, the activation is 26%.
Turning to `COc1cc(Nc2ncc(F)c(Nc3ccc4c(n3)NC(=O)C(C)(C)O4)n2)cc(OC)c1OC`, the activation is 7.29%.
The same measure, in the same setting: then `O=C(CCCN1CCC(O)(c2ccc(Br)cc2)CC1)c1ccc(F)cc1`, with 3.35%; and `O=C(O)C1CCCNC1` (stereo not given), with -25.6%; and `COCC1OC(OC(C)(C)C2CCC3(C)C=C(C4CCC5C4(C)CC(O)C4OC(C(C)(C)OC6OC(CO)C(O)C(O)C6NC(C)=O)CCC45C)CCC3O2)C(NC(C)=O)C(O)C1O` (stereo not given), with -16.8%.
Take `N#CN1CCC[C@@H](n2nc(-c3ccc(Oc4ccc(F)cc4F)cc3)c(C(N)=O)c2N)C1`: the activation is -16.1%.
The same measure, in the same setting: then `CCN(CC)CCOC(=O)C(Cc1cccc2ccccc12)CC1CCCO1` (stereo not given), with -0.837%; and `Cc1coc2c1CC1OC1(C)CCC1OC1(C)C2` (stereo not given), with 4.46%.
On the same count and under the same terms, then `CN1CCN(C2=Nc3ccccc3Nc3ccc(Cl)cc32)CC1`, with 8.59%; and `C[C@H](NC(=O)CCc1nc2ccccc2c(=O)[nH]1)c1ccccc1`, with 1%.
With `Nc1c2c(nc3ccccc13)CCCC2O` (stereo not given), the activation was 7.34% and -16.8%.
Consider `O=[N+]([O-])c1cncn1CCN1CCOCC1`, for which the activation is -23.4%.
As to `CNC(=O)c1ccc2cc([C@@]3(O)CCn4cncc43)ccc2c1`, the activation was -9.55%.
Still for that read-out and setting: the same measure for `Nc1cccc(CNC(=O)c2ccc(Oc3ccc(OCc4cccc(F)c4)cc3)nc2)c1`: -6.68%.
On the same count and under the same terms, then `COC1(CC(C)C)NC(=O)C(O)(Cc2ccccc2)NC1=O` (stereo not given), with -16.8%; and `C[C@H]1[C@H](NC(=O)/C(=N/OC(C)(C)C(=O)O)c2csc(N)n2)C(=O)N1S(=O)(=O)O` (stereo in doubt), with 5.08%.
Still for that read-out and setting: then `Cn1ccc2cc3c(cc21)CCN3C(=O)Nc1cccnc1`, with 20.1% and 12% and -55.1%; and `C=CC(C)(O)CC/C=C(\C)C1CC=C(C)C(=O)O1` (stereo not given), with -9.82%; and `C[Se]CCC(N)C(=O)O` (stereo not given), with -7.89%.
Turning to `Cc1ccnc2c1NC(=O)c1cccnc1N2C1CC1`, the activation was -6.69% and 7.43%.
Same read-out and setting: then `CO[C@H]1O[C@@H]2O[C@]3(C)CC[C@@H]4[C@@H](C)CC[C@H]([C@H]1C)[C@]24OO3`, with -13%; and `O=C(OC[C@H]1O[C@@H](Oc2ccccc2COC(=O)C2(O)C=CCCC2O)[C@H](O)[C@@H](O)[C@@H]1O)c1ccccc1` (stereo not given in full), with -15.3%; and `C=C[C@](C)(O)CC[C@H]1C(C)=CC(=O)[C@H]2C(C)(C)CCC[C@]12C`, with 3.57%.
Take `CCC(C)/C=C(C)/C=C/C1=CC2=CC(=O)C3(C)OC(C)(O)C(C(=O)OC)C3C2=CO1` (stereo not given): the Potency is 13.1 µM (active).
With `C=C(C(=O)O)C1CCC2(C)CCC(O)C(C)(O)C2C1` (stereo not given), the activation is 8.04%.
Same read-out and setting: the same measure for `Cc1ccc(C(=O)C(C)CN2CCCCC2)cc1` (stereo not given): -2.39%; for `CC(=O)OCC1OC(OC2COC(OC3COC(OC4C(OC5C(CO)OC(OC6CCC7(C)C(CCC8(C)C7CC=C7C9CC(C)(C)CCC9(C(=O)OC9OC(CO)C(O)C(O)C9OC9OCC(OC%10OCC(O)(CO)C%10O)C(O)C9O)C(O)CC78C)C6(C)C)C(O)C5O)OCC(O)C4O)C(O)C3O)C(O)C2O)C(OC(=O)/C=C/c2ccccc2)C(O)C1OC(C)=O` (stereo not given): 11.5%.
The same measure, in the same setting: then `CC(=O)N(O)CCCCCN1C(=O)CCC1=O`, with -6.25%.
Still for that read-out and setting: the same measure for `Cn1cc(-c2c[nH]c3ncnc(N4CCOCC4)c23)cn1`: -7.14%; for `NC(=O)N[C@@H](CCC(=O)O)C(=O)O`: -5.02%; for `COCCN1CCC(C(=O)NO)(S(=O)(=O)c2ccc(Oc3ccc(OC(F)(F)F)cc3)cc2)CC1`: -13.4%.
For `O=C(COc1cccc2c(=O)[nH]ccc12)c1ccccc1`, the activation is -14.5%.
On the same count and under the same terms, the same measure for `COc1cc(C(O)CO)ccc1OS(=O)(=O)O` (stereo not given): 5.13%; for `COc1ccc2c(c1)c(CC(=O)O)c(C)n2Cc1ccc(Cl)cc1`: -32.5%.
On the same count and under the same terms, the same measure for `CCc1c(C)[nH]c2c1C(=O)C(CN1CCOCC1)CC2` (stereo not given): 4.18% and -34.4%.
